Screening results from PubChem.
Hits are enriched below; roughly 0.88% of the tested compounds scored in any of these assays.
ERG-DNA inh: qHTS for Small Molecule Inhibitors of the ERG Ets/DNA interaction. Transcriptional regulator ERG (Homo sapiens), P11308. 0.028% of 370,000 active. AID 624246, 2012. Potency, µM (highest dose often 76.9 µM), inactives show at the highest dose FP activity, negative = inhibition, actives largely listed as inhibitors. fluorescence polarization, His-ERG Ets domain / labelled DNA; active = well fitted inhibition curve with a large enough effect in the polarisation, with a control signal flat; inconclusive = small, poorly fitted or top-dose-only effect, or effect the other way, or a change in a side signal; inactive = no such curve, though single readings can be large or run the other way; the % refers to the polarisation;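 note: polarization taken with two DNA probes labelled with fluorescein and Texas red; % of control where 0% means no effect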
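His-tagged ERG Ets domain (1 uM in the protein solution; 300mM KCl, 50mM Tris-HCl, 1mM EDTA, 1mM DTT, pH 7.5) received compound, then a probe mix of 5 nM fluorescein-DNA and 100nM Texas-615-DNA. Fluorescence polarization was read for both dyes.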
APEX1 inh: qHTS Assay for Inhibitors of the Human Apurinic/apyrimidinic Endonuclease 1 (APE1). recombinant APE1, TAMRA/BHQ-2 abasic DNA cleavage fluorescence. Potency, µM (top dose mostly 65.8 µM), for inactives: at the top dose activity change, negative = inhibition, actives largely listed as inhibitors. 0.35% of 350,000 active. AID 2517, 2012. DNA repair nuclease/redox regulator APEX1 (Homo sapiens), P27695;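 note: plate controls were vehicle for no effect and reference inhibitor for full effect; nearly all actives have a fitted effect of over 55% in size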
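Kinetic fluorescence read (525 ex/598 em nm, three reads 60 s apart) of AP-site incision; signal = third minus first read. Enzyme 0.75 nM, dual-labelled THF duplex 50 nM, compound preincubation 15 min RT.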
RECQ1 inh-1: qHTS Assay for Inhibitors of RecQ-Like Dna Helicase 1 (RECQ1); ATP-dependent DNA helicase Q1 (Homo sapiens), P46063; RECQ1 DNA unwinding, red fluorescence kinetic read; Potency, µM (highest dose often 57.3 µM), inactives show at the top dose activity, negative = inhibition, most hits filed as inhibitors; 0.54% of 240,000 active;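 note: plate controls were vehicle for no effect and no enzyme for full effect; nearly all actives have a fitted effect of over 30% in size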
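RECQ1T1 50 nM; forked duplex (20 bp + 30-nt ss tails) 200 nM, ATP 2 mM final; pH 8.0, 2 mM MgCl2, 2.5 ug/ml poly(dI-dC); 15 min compound preincubation; discontinuous kinetic read over 2 h at RT.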
BLM helicase inh: qHTS Assay for Inhibitors of Bloom's syndrome helicase (BLM). 0.2% of 350,000 active. Potency, µM (highest dose often 56.1 µM), for the others: top-dose activity change, negative = inhibition, usual class: inhibitors. recombinant BLM DNA unwinding, fluorescence dequenching;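 note: plate controls were vehicle for no effect and no enzyme for full effect; nearly all actives have a fitted effect of over 35% in size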
GCN5L2 inh: qHTS Assay for Inhibitors of GCN5L2; Histone acetyltransferase KAT2A (Homo sapiens), Q92830; GCN5L2 HAT assay, ThioGlo1 CoA-SH fluorescence; Potency, µM (doses to about 58.9 µM), for the others: at the top dose activity change, negative = inhibition, usual class: inhibitors; 0.21% of 390,000 active; note: % is set by controls: 0 for no effect and ±100 for the full control effect
Target sequence (Q92830 whole entry, looked up): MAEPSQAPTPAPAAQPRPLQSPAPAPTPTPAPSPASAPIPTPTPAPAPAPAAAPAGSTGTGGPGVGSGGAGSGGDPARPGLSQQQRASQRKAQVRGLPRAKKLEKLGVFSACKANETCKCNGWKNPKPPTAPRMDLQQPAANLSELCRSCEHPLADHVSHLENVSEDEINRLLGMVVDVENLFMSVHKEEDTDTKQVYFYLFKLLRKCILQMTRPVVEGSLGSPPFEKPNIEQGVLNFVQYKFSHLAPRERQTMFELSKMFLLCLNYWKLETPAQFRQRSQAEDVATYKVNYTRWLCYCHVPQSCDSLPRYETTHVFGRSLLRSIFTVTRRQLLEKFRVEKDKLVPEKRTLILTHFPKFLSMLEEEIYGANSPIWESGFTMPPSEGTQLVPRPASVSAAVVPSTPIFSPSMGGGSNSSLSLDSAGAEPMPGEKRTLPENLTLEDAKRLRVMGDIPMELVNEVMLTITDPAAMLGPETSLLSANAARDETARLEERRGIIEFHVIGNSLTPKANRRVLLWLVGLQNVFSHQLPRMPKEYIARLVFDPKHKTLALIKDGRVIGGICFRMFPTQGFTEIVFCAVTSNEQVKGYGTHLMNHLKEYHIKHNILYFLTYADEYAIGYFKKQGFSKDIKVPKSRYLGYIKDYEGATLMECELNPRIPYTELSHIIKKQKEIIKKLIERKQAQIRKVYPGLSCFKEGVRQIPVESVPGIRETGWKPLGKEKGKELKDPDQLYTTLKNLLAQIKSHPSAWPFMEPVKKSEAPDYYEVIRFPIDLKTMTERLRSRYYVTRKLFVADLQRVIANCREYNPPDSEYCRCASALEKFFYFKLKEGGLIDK
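Compounds, pin-transferred from DMSO stocks, meet 20nM GCN5L2 for 15 min before the reaction begins with H3(1-25) peptide (75uM) and acetyl-CoA (70uM). Thiol-reactive ThioGlo1 reports CoA release over 20 min at room temperature.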
WRN helicase inh: qHTS for Inhibitors of WRN Helicase; Bifunctional 3'-5' exonuclease/ATP-dependent helicase WRN (Homo sapiens), Q14191; WRN helicase unwinding, fluorescent forked duplex, kinetic; Potency, µM (doses to about 114 µM), without a hit: top-dose activity change, negative = inhibition, most hits filed as inhibitors; 0.46% of 360,000 active; note: % is set by controls: 0 for no effect and ±100 for the full control effect; nearly all actives have a fitted effect of over 55% in size
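Screening of the MLSMR collection measured strand separation of a quenched forked DNA duplex (100 nM) by 20 nM WRN with 2 mM ATP, all final. Compounds were preincubated with enzyme 15 min at room temperature.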
RECQ1 inh conf: Confirmation qHTS Assay for Inhibitors of RecQ-Like Dna Helicase 1 (RECQ1); 28% of 610 active; Potency, µM (doses to about 229 µM), inactives show at the top dose activity change, negative = inhibition, hits mostly inhibitors; shares compounds with RECQ1 inh-1; RECQ1 helicase DNA unwinding, fluorescence; AID 2708, 2010; note: % is set by controls: 0 for no effect and ±100 for the full control effect; nearly all actives have a fitted effect of over 45% in size
ADP FP counter: Counterscreen for RECQ1 Inhibitors: ADP Fluorescence Polarization Displacement Assay. ADP fluorescence polarization displacement counterscreen. shares compounds with RECQ1 inh-1. 27% of 530 active. Potency, µM (titrated, usually from 228 µM), for inactives: at the highest dose activity change, negative = inhibition, hits mostly inhibitors; note: % is set by controls: 0 for no effect and ±100 for the full control effect; nearly all actives have a fitted effect of over 45% in size
RECQ1 inh-2: Confirmation qHTS Assay for Inhibitors of RecQ-Like Dna Helicase 1 (RECQ1) - Round 2 Cherry Picks. shares compounds with RECQ1 inh-1. recombinant RECQ1 DNA unwinding, red fluorescence. Potency, µM (highest dose often 119 µM), without a hit: at the highest dose activity, negative = inhibition, hits mostly inhibitors. 15% of 1,100 active; note: % is set by controls: 0 for no effect and ±100 for the full control effect; nearly all actives have a fitted effect of over 50% in size
* = called active by the depositor; i = inactive; ? = inconclusive; nt = no result given; [ ] = remark or other dose. Unless noted, calls come from the whole dose curve; as a rule, active = well fitted curve in the direction sought with a large enough effect; inconclusive = small, poorly fitted or top-dose-only effect, or another doubt; inactive = no such curve, though single readings can be large; an effect the other way counts as inactive or inconclusive. Potency is the fitted concentration of half-maximal effect.

SMILES | ERG-DNA inh | APEX1 inh | RECQ1 inh-1 | BLM helicase inh | GCN5L2 inh | WRN helicase inh | RECQ1 inh-2 | others
CC(=O)Nc1ccc2c(c1)C(C)(C)C(C)N2C (centres undefined) | 33% | ? | 35µM* | -8% | 2% | -31% | 79µM*
CN(C)CCC=C1c2ccccc2C(C)(C)c2ccccc21 | nt | nt | nt | -4% | -1% | nt | nt
CCc1nc(-c2cc(S(=O)(=O)N3CCN(c4ccccc4F)CC3)ccc2OC)no1 | -9% | nt | nt | 1% | -5% | nt | nt
N=C1/C(=C\c2ccc(SCc3ccccc3)o2)C(=O)N=C2SC(CC(=O)N3CCOCC3)=NN12 | -2% | -8% | ? | -23% | -22% | -13% | -29%
Cc1ccc(C)n1-c1sccc1C(=O)O | -6% | 7.9µM* | 20µM* | -17% | ? | 3.2µM* | nt | RECQ1 inh conf=-76%[114 µM]
COc1ccc(S(=O)(=O)NCCCCCC(=O)O)cc1C(=O)O | 1% | 9% | -9% | -4% | 2% | 8% | nt | RECQ1 inh conf=10%;ADP FP counter=-7%
CCn1c(CSc2nc3ccccc3[nH]2)nc2cc(C(=O)O)ccc21 | ? | -1% | -2% | -3% | -4% | -16%[57.1 µM] | nt
CCOC(=O)c1ccc(NC2=CC(c3ccc(F)cc3)N(c3ccc(C(=O)OCC)cc3)C2=O)cc1 (centres undefined) | -4% | nt | nt | 1% | 4% | nt | nt
COc1c(C(CC(C)C)OC(C)=O)ccc2c1C(=O)OCc1cc(C)cc(O)c1O2 (centres undefined) | 14% | -6% | ? | -20% | -27% | 0% | -13%
O=S(=O)(O)c1ccc2nc(-c3ccccc3)[nH]c2c1 | nt | nt | nt | 3% | -8% | nt | nt
Cc1ccc(N2CC(C(=O)NCc3ccc(C)n3C)CC2=O)cc1 (centres undefined) | 2% | -7% | ? | -9% | -11% | -1% | -9%
CCC(C)NC(=O)CSc1nc2n[nH]c(C)c2c(=N)n1-c1cc(Cl)ccc1C (centres undefined) | 2% | nt | nt | 1% | -5% | nt | nt
CCn1cc(C(=O)OCC(=O)Nc2c(C)n(C)n(-c3ccccc3)c2=O)c(=O)c2ccc(C)nc21 | 2% | 0% | i | -1% | -7% | -7% | nt | RECQ1 inh conf=11%;ADP FP counter=?
Cc1cc(C(=O)OCC(=O)c2ccc(Cl)c([N+](=O)[O-])c2)c2cccc(C)c2n1 | -8% | ? | 18µM* | -17% | -12% | -37% | -13%
Cc1ccc(NC(=O)CN2C(=O)S/C(=C\c3ccc(C(=O)O)cc3)C2=O)cc1 | -11% | ? | nt | -9% | -8% | 1% | nt
Cc1cc(OCC(F)(F)C(F)(F)C(F)(F)C(F)(F)C(F)(F)C(F)F)nc(N)n1 | -2% | 2% | 28µM* | -21% | 1% | -9% | -20%
COc1cc2c(cc1OC)[C@@H](c1ccccc1)CN(C)CC2 | nt | -2% | nt | nt | nt | nt | nt
CCOc1ccc(NC(=O)Cn2cc(S(=O)(=O)c3ccc(C)cc3)c(=O)c3cc(F)ccc32)cc1 | 0% | nt | nt | 1% | 1% | nt | nt
Clc1ccccc1-c1nnc2sc(C3COc4ccccc4O3)nn12 (centres undefined) | -3% | 5% | 4.5µM* | -8% | ? | -10% | -19% | RECQ1 inh conf=-13%[114 µM];ADP FP counter=?
Cc1ccc(N2C(=O)/C(=C/c3ccco3)SC2=S)cc1 | 1% | ? | -12% | -11% | 5% | -13% | nt
COC(=O)C1=C(C)N2C(=O)CSC2=NC1c1ccc2c(c1)OCO2 (centres undefined) | 52% | 10% | ? | -6% | -6% | -8% | -16%
CCOC(=O)c1ccc(NC(=O)CSc2nc(C)cc(=O)[nH]2)cc1 | 2% | -12% | ? | -20% | -21% | ? | ?
C=CCn1c(SCC(=O)O)nnc1-c1cccs1 | 0% | -1% | -3% | 2% | -7% | -4% | nt | RECQ1 inh conf=-4%;ADP FP counter=5%
Nc1ccc(C(=O)Oc2ccccc2)c(O)c1 | nt | 2% | -7% | -9% | -12% | nt | nt
N#C/C(=C\c1cc(Cl)c(OCc2ccc(Cl)cc2)c(Cl)c1)C(N)=O | nt | 1% | -1% | -14% | -10% | nt | nt
SMILES | ERG-DNA inh | APEX1 inh | RECQ1 inh-1 | BLM helicase inh | GCN5L2 inh | WRN helicase inh | RECQ1 inh-2 | others
Cc1ccc(NC(=O)Cc2cc(C(=O)O)c3ccccc3n2)c(C)c1 | -26% | 0% | i | 0% | -4% | 1% | nt | RECQ1 inh conf=11%;ADP FP counter=-1%
CN(C)c1ccc(-c2nc(NC3CCNCC3)c3ccccc3n2)cc1 | nt | ? | ? | ? | -23% | nt | 20µM*
Cc1cc(NC(=O)C2CCN(S(=O)(=O)c3cccc4nsnc34)CC2)ccc1Br | -2% | nt | nt | -4% | -7% | nt | nt
CCOc1cc(/C=C(/NC(C)=O)C(=O)O)cc(Cl)c1OCc1cccc(Br)c1 | 4% | 20% | -3% | -2% | -5% | 2% | nt | RECQ1 inh conf=?;ADP FP counter=-9%
COc1ccc2nc(-c3ccco3)c(-c3ccco3)nc2c1 | nt | 8.9µM* | ? | 13µM* | -18% | 45µM* | 2%
CCN1C/C(=C/c2cccs2)c2nc3ccccc3c(C(=O)O)c2C1 | -4% | 1% | 11% | -10% | -9% | -12% | nt
CC(C)(Oc1ccc(Cl)cc1)C(=O)NC1=NN(c2ccccc2)C(=O)C1 | 2% | 10% | ? | -6% | -7% | -22% | -20%
CC(C)=C(C#N)c1nc2ccccc2s1 | nt | -4% | 10µM* | -2% | -28% | -2% | -10%
O=C1OC(c2ccc(F)cc2)=C/C1=C\c1ccc([N+](=O)[O-])o1 | nt | 3% | 22µM* | -23% | ? | nt | nt | RECQ1 inh conf=-5%[114 µM]
